PubChem BioAssay (NCATS)
Several values for one entry are separate records, joined by “and”; a condition that tells them apart may be missing. Identical values can stand only once. Results filed as inconclusive are left out. More than one record can exist for a structure, and the calls need not agree. Activity calls are given as the source filed them. Unless noted, calls follow the shape of the dose curve; as a rule, active = well fitted curve in the direction sought with a large enough effect; inconclusive = small, poorly fitted or top-dose-only effect, or another doubt; inactive = no such curve, though single readings can be large; an effect the other way counts as inactive or inconclusive.

How the values were obtained:
[1] = Confirmation and Secondary Assay for Modulators of Hemoglobin Beta Chain Splicing at IVS2 654 locus (AID 910);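 also: per-well total GFP intensity by laser scanning cytometry after 2-day treatment; % of control where 0% means no effect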
Summary of the method: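 HeLa cells stably carrying EGFP interrupted by mutant beta-globin IVS2-654 intron (CMV-driven) were treated with compound for 2 days at 37C; corrected splicing was scored as total peak GFP intensity per well (488 nm excitation, 500-520 nm emission).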

[2] = Confirmation and Secondary Assay for Modulators of Hemoglobin Beta Chain Splicing at IVS2 705 locus (AID 930);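 also: HeLa cells stably expressing the EGFP-705 splicing reporter; GFP fluorescence per well restored by corrected splicing of the IVS2-705 intron in EGFP; series mostly up to about 46 µM; % of control where 0% means no effect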
Summary of the method: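 Stable HeLa line with EGFP disrupted by mutant beta-globin intron 2 (705). Overnight attachment, then 2 days of compound at 37C, 5% CO2. Signal: peak GFP intensity summed over objects 5-250 µm.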

[3] = target: Cytochrome P450 2C19 (Homo sapiens) (UniProt P33261); assay: qHTS Assay for Inhibitors and Substrates of Cytochrome P450 2C19 (AID 899); also: nearly all actives have a fitted effect of over 60% in size; also: potency is read from the fitted curve at half-maximal effect
Cytochrome P450 2C19 (Homo sapiens), sequence (P33261 whole entry, looked up): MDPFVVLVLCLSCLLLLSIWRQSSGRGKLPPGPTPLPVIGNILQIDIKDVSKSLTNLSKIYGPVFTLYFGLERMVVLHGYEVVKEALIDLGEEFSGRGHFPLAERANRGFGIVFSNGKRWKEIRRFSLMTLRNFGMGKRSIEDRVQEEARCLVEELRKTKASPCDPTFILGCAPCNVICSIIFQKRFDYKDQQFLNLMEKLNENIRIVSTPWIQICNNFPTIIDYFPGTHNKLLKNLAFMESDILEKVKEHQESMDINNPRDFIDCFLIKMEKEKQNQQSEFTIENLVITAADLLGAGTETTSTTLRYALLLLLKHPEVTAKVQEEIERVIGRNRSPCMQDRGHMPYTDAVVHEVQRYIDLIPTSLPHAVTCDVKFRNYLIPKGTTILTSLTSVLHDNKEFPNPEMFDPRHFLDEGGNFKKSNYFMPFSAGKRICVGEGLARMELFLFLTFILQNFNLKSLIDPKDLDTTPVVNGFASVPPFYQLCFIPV
Summary of the method: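 NADPH-dependent conversion of Luciferin-H EGE (10uM, at KM) by 5nM enzyme in 50mM KPO4, 60 min at 37C following 10 min compound preincubation. Stopped with luciferin detection buffer; luminescence read after 20 min.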

[4] = target: Alpha-galactosidase (Coffea arabica) (UniProt Q42656); assay: Counterscreen for Glucocerebrosidase Inhibitors: qHTS Assay for Coffee Bean alpha-Galactosidase at pH 4.5 (AID 957);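 also: series mostly up to about 77 µM; plate controls were enzyme alone for no effect and no enzyme for full effect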
Alpha-galactosidase (Coffea arabica), sequence (Q42656 whole entry, looked up): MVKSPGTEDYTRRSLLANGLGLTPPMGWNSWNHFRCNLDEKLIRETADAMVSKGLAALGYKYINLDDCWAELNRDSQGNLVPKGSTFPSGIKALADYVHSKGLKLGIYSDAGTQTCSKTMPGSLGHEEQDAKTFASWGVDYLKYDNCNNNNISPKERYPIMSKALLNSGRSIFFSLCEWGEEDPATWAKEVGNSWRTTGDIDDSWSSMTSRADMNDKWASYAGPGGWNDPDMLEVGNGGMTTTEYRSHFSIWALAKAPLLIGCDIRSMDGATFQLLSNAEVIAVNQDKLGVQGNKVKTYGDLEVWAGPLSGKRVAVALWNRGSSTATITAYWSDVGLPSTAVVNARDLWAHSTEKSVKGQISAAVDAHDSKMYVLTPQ
Summary of the method: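 Fluorogenic read-out: 4-methylumbelliferone at Ex 365/Em 440 nm after NaOH/glycine stop (pH 10). Enzyme 2 nM, 4-MU-alpha-galactoside 80 uM, citrate buffer pH 4.5, 20 min RT; normalized to no-enzyme and enzyme controls.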

[5] = qHTS Assay for Identification of Small Molecule Agonists for Thrombopoietin (TPO) Signaling Pathway (AID 917); also: % is scaled to controls: 0 for no effect and ±100 for the full control effect
Summary of the method: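 Stimulation at the TPO EC50 (26 pM final) was used to detect activators. Ba/F3 mouse cells bearing human TPO receptor and a luciferase reporter under the Glycoprotein IIb promoter were exposed to compounds for 24 hrs at 37 C.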

[6] = Cell Viability - LYMP2-001 (AID 921);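 also: series mostly up to about 92 µM; 0% = DMSO only and full inhibition = tetraoctylammonium bromide control wells; nearly all actives have a fitted effect of over 70% in size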
Summary of the method: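 Human lymphoblastoid LYMP2-001 cells, 2500 per well, in complete medium, treated 24 h at 37 C. Viability from cellular ATP by CellTiter-Glo luminescence; AC50 from Hill-equation fits of qHTS concentration-response.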

[7] = target: Muscarinic acetylcholine receptor M1 (Rattus norvegicus) (UniProt P08482); assay: qHTS Assay for Antagonists of Acetylcholine Muscarinic M1 Receptor: Kinetic Measurement of Intracellular Calcium Response (AID 943);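 also: Fluo-4 calcium signal as peak divided by basal fluorescence over 4 min; series mostly up to about 35 µM; nearly all actives have a fitted effect of over 75% in size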
Muscarinic acetylcholine receptor M1 (Rattus norvegicus), sequence (P08482 whole entry, looked up): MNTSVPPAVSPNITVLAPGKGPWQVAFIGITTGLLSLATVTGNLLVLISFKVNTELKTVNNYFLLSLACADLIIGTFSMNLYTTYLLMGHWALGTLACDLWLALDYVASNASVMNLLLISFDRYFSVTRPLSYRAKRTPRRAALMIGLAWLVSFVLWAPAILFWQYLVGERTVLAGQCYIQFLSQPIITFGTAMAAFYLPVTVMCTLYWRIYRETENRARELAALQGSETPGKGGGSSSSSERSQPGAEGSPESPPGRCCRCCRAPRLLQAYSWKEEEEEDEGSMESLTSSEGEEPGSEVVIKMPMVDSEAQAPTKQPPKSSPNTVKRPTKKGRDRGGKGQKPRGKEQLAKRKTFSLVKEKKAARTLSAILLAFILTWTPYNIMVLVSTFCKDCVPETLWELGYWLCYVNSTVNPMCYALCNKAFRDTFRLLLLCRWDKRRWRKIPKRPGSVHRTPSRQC
Summary of the method: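 Read-out: peak over basal Fluo-4 fluorescence, kinetic at 1 Hz for 4 min after EC80 carbachol (100 nM final). Rat M1-CHO cells, dye loaded 1 h at 37C, compound added 10 min before agonist.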

[8] = target: Muscarinic acetylcholine receptor M1 (Rattus norvegicus) (UniProt P08482); assay: qHTS Assay for Antagonists of Acetylcholine Muscarinic M1 Receptor: Measurement of IP-One Response (AID 944); also: nearly all actives have a fitted effect of over 75% in size
Summary of the method: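 Read-out: HTRF competition between d2-IP1 and Eu-cryptate anti-IP1 antibody, emission 620 and 665 nm. Stimulus was carbachol, EC80 (200 nM), for 30 min in M1-CHO cells (rat receptor), after 10 min compound pre-treatment.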

[9] = target: Pyruvate kinase (Leishmania mexicana) (UniProt Q27686); assay: qHTS Validation Assay for Inhibitors of Leishmania Mexicana Pyruvate Kinase (AID 945);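 also: 0% = DMSO only neutral control wells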
Pyruvate kinase (Leishmania mexicana), sequence (Q27686 2-499 E452W): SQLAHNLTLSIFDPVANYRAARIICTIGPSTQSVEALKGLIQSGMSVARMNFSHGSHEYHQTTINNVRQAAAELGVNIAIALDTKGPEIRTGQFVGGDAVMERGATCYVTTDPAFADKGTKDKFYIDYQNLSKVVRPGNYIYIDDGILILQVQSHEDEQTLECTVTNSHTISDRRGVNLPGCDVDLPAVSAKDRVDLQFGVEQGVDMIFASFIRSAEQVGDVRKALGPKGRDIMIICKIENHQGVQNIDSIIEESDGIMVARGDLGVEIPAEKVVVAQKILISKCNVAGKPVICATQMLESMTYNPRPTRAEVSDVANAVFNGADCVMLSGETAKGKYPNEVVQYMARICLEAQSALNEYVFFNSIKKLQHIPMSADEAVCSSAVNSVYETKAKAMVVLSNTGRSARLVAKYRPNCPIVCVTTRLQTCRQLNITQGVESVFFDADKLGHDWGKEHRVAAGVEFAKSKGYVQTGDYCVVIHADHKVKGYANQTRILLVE
Summary of the method: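 Mutant LmPYK (E451W), 0.2 nM, plus 0.5 mM PEP and 0.1 mM ADP in 50 mM imidazole pH 7.2 containing 0.01% Tween 20 and 0.05% BSA. Incubated 1 h at room temperature; luminescence via PKLight, normalized to DMSO.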

[10] = MultiTox-Fluor Cytotoxicity Assay - LYMP1-001 - Dead Cells (AID 946)
Summary of the method: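 Cytotoxicity as increased dead-cell protease fluorescence (bis-AAF-R110, 485/520 nm), read 60 min after MultiTox-Fluor reagent. Human lymphoblastoid line exposed 16 h; Hill-fitted AC50, with DMSO as 0% and 15 uM tetraoctylammonium bromide as 100%.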

[11] = MultiTox-Fluor Cytotoxicity Assay - LYMP1-001 - Live Cells (AID 947);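 also: 0% = DMSO only and full inhibition = tetraoctylammonium bromide control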
[12] = Cell Viability - LYMP1-002 - Assay at 16 hr (AID 948);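 also: 0% = DMSO alone and full effect = 92 µM tetraoctylammonium bromide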
Summary of the method: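 LYMP1-002 human lymphoblastoid cells, 2500/well, were treated with compounds for 16 hr at 37 C in complete medium. Viability was read as intracellular ATP by CellTiter-Glo luminescence, and AC50 was derived from a Hill fit to concentration-response data.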

[13] = target: Pyruvate kinase PKM (Homo sapiens) (UniProt P14618); assay: qHTS Assay for Activators of Human Muscle Pyruvate Kinase (AID 954; active = well fitted curve in the direction sought with a large enough effect, not every such curve was filed as active;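 also: 0% = uninhibited enzyme and -100% = no enzyme or full thiadiazolimine inhibition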)
Pyruvate kinase PKM (Homo sapiens), sequence (P14618 whole entry, looked up): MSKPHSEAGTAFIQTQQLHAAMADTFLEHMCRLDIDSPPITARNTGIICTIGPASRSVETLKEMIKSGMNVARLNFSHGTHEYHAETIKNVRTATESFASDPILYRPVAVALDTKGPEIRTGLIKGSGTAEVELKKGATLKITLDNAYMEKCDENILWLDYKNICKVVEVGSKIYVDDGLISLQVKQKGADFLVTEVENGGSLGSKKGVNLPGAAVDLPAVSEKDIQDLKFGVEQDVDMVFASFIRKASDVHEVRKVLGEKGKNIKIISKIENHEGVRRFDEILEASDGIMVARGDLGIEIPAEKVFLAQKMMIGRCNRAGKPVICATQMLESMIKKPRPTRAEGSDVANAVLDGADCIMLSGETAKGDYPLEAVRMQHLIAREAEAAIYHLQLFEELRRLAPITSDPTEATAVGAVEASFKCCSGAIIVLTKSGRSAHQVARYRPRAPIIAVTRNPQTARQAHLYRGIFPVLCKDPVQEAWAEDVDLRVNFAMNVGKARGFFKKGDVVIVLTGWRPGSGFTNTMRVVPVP
Summary of the method: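 ATP production by PKM2 detected via luciferase luminescence after 1 h room-temperature reaction (0.1 nM enzyme, PEP at Km 0.5 mM, ADP 0.1 mM, pH 7.2 imidazole buffer). Inhibition scaled to no-enzyme control; activation referenced to 0.3 nM enzyme wells.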

[14] = MultiTox-Fluor Cytotoxicity Assay - LYMP1-002 - Dead Cells (AID 960); also: nearly all actives have a fitted effect of over 60% in size; also: potency is read from the fitted curve at half-maximal effect
Summary of the method: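 Readout: fluorescence at 485/520 from cell-impermeant bis-AAF-R110 cleaved by proteases leaking from damaged cells. LYMP1-002 lymphoblastoid line, 16 hr compound treatment at 37 C, concentration-response in qHTS format; Hill-equation AC50 values.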

[15] = MultiTox-Fluor Cytotoxicity Assay - LYMP1-003 - Dead Cells (AID 961); also: nearly all actives have a fitted effect of over 70% in size
Summary of the method: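 Dead-cell protease release, detected as bis-AAF-R110 fluorescence at 485/520 nm, was measured in LYMP1-003 cells after 16 h compound treatment at 37 C. AC50 values came from Hill-modeled qHTS curves normalized to DMSO (0%) and 15 uM tetraoctylammonium bromide (100%).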

[16] = MultiTox-Fluor Cytotoxicity Assay - LYMP1-003 - Live Cells (AID 962);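 also: cells exposed to compound for 16 hours at 37 °C; 0% = DMSO only and full loss = 92 µM tetraoctylammonium bromide; cytotoxic hits lower the live-cell protease signal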
Summary of the method: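 Readout: live-cell fluorescence (Ex/Em=405/510) from GF-AFC cleavage after 60 min MultiTox-Fluor reagent at room temperature. Lymphoblastoid LYMP1-003 cells, 16 hr compound treatment, 37 C. Concentration-response fitted to standard Hill equation for AC50.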

[17] = Cell Viability - LYMP1-003 - Assay at 24 hr (AID 963);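 also: plate controls were DMSO only for no effect and tetraoctylammonium bromide positive control for full effect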
Summary of the method: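 CellTiter-Glo luminescence (intracellular ATP) read after 24 hr, 37 C compound exposure of 2500 LYMP1-003 human lymphoblastoid cells/well in complete medium; qHTS concentration series; AC50 via standard Hill equation.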

[18] = Cell Viability - LYMP1-003 - Assay at 40 hr (AID 964); also: series mostly up to about 92 µM; % is scaled to controls: 0 for no effect and ±100 for the full control effect; nearly all actives have a fitted effect of over 60% in size
Summary of the method: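 LYMP1-003 lymphoblastoid cells, 2500/well; 5 hr preincubation, 40 hr compound exposure, 37 C; CellTiter-Glo 30 min RT; luminescence; Hill-fit AC50. Positive control tetraoctylammonium bromide.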

[19] = Cell Viability - LYMP2-003 (AID 965);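 also: cells exposed to compounds for 24 h before reading; 0% = DMSO only and full effect = 92 µM tetraoctylammonium bromide; nearly all actives have a fitted effect of over 50% in size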
Summary of the method: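 Human lymphoblastoid LYMP2-003 cells, 2500/well, exposed to compounds for 24 h at 37 C in complete medium. Viability read as intracellular ATP by CellTiter-Glo luminescence; AC50 from Hill-equation fits of qHTS concentration-response data.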

[20] = qHTS Assay for Identification of Small Molecule Agonists for Hypoxia Response Element Signaling Pathway (AID 914; active = well fitted activation curve with a large enough effect in the signal ratio, with a control signal flat, not every such curve was filed as active; the % refers to the signal ratio; also: % of control where 0% means no effect); settings: ME-180 (cervical carcinoma) HRE-bla reporter, beta-lactamase ratio, CoCl2, 17 h; stronger effect = higher value
Summary of the method: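 Reporter activity (beta-lactamase, CCF4 460nm/530nm ratio) in HRE-bla ME-180 cells is recorded after 17 h compound exposure with EC50 CoCl2 at 37 degrees Celsius. AC50 values come from titration data.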

O=C1c2ccccc2C(=O)c2ccccc21
inactive: outcome [1] | outcome [2]

Cn1c(=O)c2[nH]cnc2n(C)c1=O
inactive: Potency [3] | outcome [4]

C[C@]12CCC(=O)C=C1CC[C@@H]1[C@@H]2CC[C@]2(C)C(=O)CC[C@@H]12
inactive and 15.8 µM (active): Potency [14]
inactive: outcome [5] | outcome [6] | outcome [7] | Potency [8] | outcome [9] | outcome [10] | outcome [11] | outcome [12] | outcome [13] | outcome [4] | outcome [15] | outcome [16] | outcome [17] | outcome [18] | outcome [19]

NCCc1ccc(O)cc1
inactive: Potency [3] | outcome [1] | outcome [5] | outcome [6] | outcome [2] | Potency [8] | outcome [9] | outcome [10] | outcome [11] | outcome [12] | outcome [13] | outcome [4] | Potency [14] | outcome [15] | outcome [16] | outcome [17] | outcome [18] | outcome [19]

CCC1(CC)C(=O)C=CNC1=O
inactive: outcome [1] | activation [20] -12.7% | outcome [2]

COC(=O)C(c1ccccc1)C1CCCCN1 (centres undefined)
inactive: outcome [6] | outcome [10] | outcome [11] | outcome [12] | Potency [14] | outcome [15] | outcome [16] | outcome [17] | outcome [18] | outcome [19]

CC(NC(C)(C)C)C(=O)c1cccc(Cl)c1 (centres undefined)
inactive: outcome [1] | outcome [2]

COc1cc(OC)c(OC)cc1C=O
inactive: outcome [1] | outcome [6] | outcome [2] | outcome [10] | outcome [12] | Potency [14] | outcome [15] | outcome [16] | outcome [17] | outcome [18] | outcome [19]

O=P1(N(CCCl)CCCl)NCCCO1 (centres undefined)
inactive: Potency [3] | outcome [1] | outcome [5] | outcome [6] | outcome [2] | outcome [9] | outcome [10] | outcome [11] | outcome [12] | outcome [13] | outcome [4] | Potency [14] | outcome [15] | outcome [16] | outcome [17] | outcome [18] | outcome [19]

CCCCC/C=C\C/C=C\C/C=C\C/C=C\CCCC(=O)NCC(=O)O
inactive: outcome [5] | outcome [7] | Potency [8] | outcome [9] | outcome [13] | outcome [4]

O=c1[nH]oc2c1CCNC2
inactive: outcome [1] | outcome [5] | outcome [2] | outcome [7] | Potency [8] | outcome [9] | outcome [13] | outcome [4]

CC(C)(C)NCC(O)c1ccccc1Cl (centres undefined)
inactive: outcome [1] | outcome [2]

Cc1ncsc1CCCl
active: Potency [3] 7.94 µM

CCCC(C)(COC(N)=O)COC(N)=O
inactive: outcome [6] | outcome [10] | outcome [11] | outcome [12] | Potency [14] | outcome [15] | outcome [16] | outcome [17] | outcome [18] | outcome [19]

c1ccc2c(c1)sc1ccccc12
inactive: outcome [1] | outcome [2]

O=c1oc2ccccc2c(O)c1Cc1c(O)c2ccccc2oc1=O
inactive: outcome [1] | outcome [2]

CC(C)NC(C)C
inactive: outcome [6] | outcome [10] | outcome [11] | outcome [12] | Potency [14] | outcome [15] | outcome [16] | outcome [17] | outcome [18] | outcome [19]

CC(C)c1cccc(C(C)C)c1O
inactive: outcome [1] | outcome [5] | outcome [6] | outcome [2] | Potency [8] | outcome [9] | outcome [10] | outcome [11] | outcome [12] | outcome [13] | outcome [4] | Potency [14] | outcome [15] | outcome [16] | outcome [17] | outcome [18] | outcome [19]
